From PubChem BioAssay (Tox21)
Records with an inconclusive call do not appear. Active and inactive are the calls of the source. Unless noted, calls follow the shape of the dose curve; as a rule, active = well fitted cell-killing curve with a large enough effect in the repeat runs; inconclusive = weak or mixed curves, or effect the other way; inactive = flat fitted curve, though single readings scatter.

experiment: qHTS assay to identify small molecule agonists of the TGF-beta/Smad signaling pathway - cell viability counter screen (AID 1346829); settings: SBE-bla HEK293T viability, CellTiter-Glo luminescence, 5 h; series mostly up to 76.8 µM; activity change, negative = cytotoxicity: at the top concentration; also: top concentration of the series differs between compounds; nearly all actives have a fitted effect of over 45% in size
Outline: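 Cytotoxicity counter screen: CellTiter-Glo luminescence (30 min, room temperature) measured in the SBE-bla HEK 293T reporter wells after 5 hr compound treatment at 37 C and the 2 hr substrate step.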
% is scaled to controls: 0 for no effect and ±100 for the full control effect.

**Q.** For `CCCCN1C=CN(C)C1`, which activity change, negative = cytotoxicity is on record?
**A.** -1.56% [at 15.8 µM] (inactive)

**Q.** Which “activity change, negative = cytotoxicity” value does the source give for `CCCC(C)C(=O)OCC` (configuration not stated) here?
**A.** -0.914% (inactive)

**Q.** With `C[C@H]1C[C@H]2[C@@H]3CCC4=CC(=O)C=C[C@]4(C)[C@H]3C(=O)C[C@]2(C)[C@@]1(O)C(=O)CO` as the compound, how does the “activity change, negative = cytotoxicity” value read?
**A.** 5.71% [at 35.3 µM] (inactive)

**Q.** Which “activity change, negative = cytotoxicity” value does the source give for `CO/N=C(\C(=O)N[C@@H]1C(=O)N2C(C(=O)O)=C(CSc3nc(=O)c(O)nn3C)CS[C@H]12)c1csc(N)n1` here?
**A.** 0.845% [at 35.3 µM] (inactive)

**Q.** Which “activity change, negative = cytotoxicity” value does the source give for `CC(=O)N[C@H]1[C@H]([C@H](O)[C@H](O)CO)OC(C(=O)O)=C[C@@H]1N=C(N)N` here?
**A.** 5.37% [at 35.3 µM] (inactive)

**Q.** For `CCOc1ccc2nc(S(N)(=O)=O)sc2c1`, which “activity change, negative = cytotoxicity” value is on record?
**A.** -2% [at 35.3 µM] (inactive)

**Q.** With `CNCC(O)c1ccc(O)c(O)c1` (configuration not stated) as the compound, how does the “activity change, negative = cytotoxicity” value read?
**A.** -0.829% [at 35.3 µM] (inactive)

**Q.** For `[Ca+2]`, which “activity change, negative = cytotoxicity” value is on record?
**A.** 2.2% (inactive)

**Q.** Which “activity change, negative = cytotoxicity” value does the source give for `Nc1ccccn1` here?
**A.** 2.87% (inactive)

**Q.** With `O=C(O)CC(C(=O)O)S(=O)(=O)O` (configuration not stated) as the compound, how does the “activity change, negative = cytotoxicity” value read?
**A.** -15.4% (inactive)

**Q.** For `CC(=O)C1CCCCC1=O` (configuration not stated), which “activity change, negative = cytotoxicity” value is on record?
**A.** 1.17% (inactive)

**Q.** Which “activity change, negative = cytotoxicity” value does the source give for `O=S(=O)(O)c1cccc2ccccc12` here?
**A.** -11% (inactive)

**Q.** Which “activity change, negative = cytotoxicity” value does the source give for `CN(C)C(=O)Oc1cccc([N+](C)(C)C)c1` here?
**A.** 2.4% [at 35.3 µM] (inactive)

**Q.** Which activity change, negative = cytotoxicity does the source give for `CCN[C@@H]1C[C@H](N)[C@@H](OC2OC(CN)=CCC2N)[C@H](O)[C@H]1O[C@H]1OC[C@](C)(O)[C@H](NC)[C@H]1O` (some centres not stated) here?
**A.** -2.15% [at 0.29 µM] (inactive)

**Q.** Which “activity change, negative = cytotoxicity” value does the source give for `O=C(O)CNC(=O)c1ccc(CO)o1` here?
**A.** -5.51% (inactive)

**Q.** With `CN(C)CCN(C)CCN(C)C` as the compound, how does the “activity change, negative = cytotoxicity” value read?
**A.** 1.72% (inactive)

**Q.** Which “activity change, negative = cytotoxicity” value does the source give for `NCCCC[C@H](N[C@@H](CCc1ccccc1)C(=O)O)C(=O)N1CCC[C@H]1C(=O)O` here?
**A.** 0.535% [at 35.3 µM] (inactive)

**Q.** Which “activity change, negative = cytotoxicity” value does the source give for `Nc1ccn([C@@H]2O[C@H](CO)[C@@H](O)C2O)c(=O)n1` (some centres not stated) here?
**A.** 20.7% (inactive)

**Q.** With `O=C(O)CCCC[P+](c1ccccc1)(c1ccccc1)c1ccccc1` as the compound, how does the “activity change, negative = cytotoxicity” value read?
**A.** 0.0992% [at 35.3 µM] (inactive)

**Q.** Which “activity change, negative = cytotoxicity” value does the source give for `COc1cc(C)nc(-n2nc(C)cc2OC)n1` here?
**A.** 11.1% [at 35.3 µM] (inactive)

**Q.** Which “activity change, negative = cytotoxicity” value does the source give for `Cc1ccc(C(=O)c2ccc(CC(=O)O)n2C)cc1` here?
**A.** 9.49% [at 35.3 µM] (inactive)

**Q.** With `C[N+]1(C)CCCC(OC(=O)C(O)(c2ccccc2)c2ccccc2)C1` (configuration not stated) as the compound, how does the “activity change, negative = cytotoxicity” value read?
**A.** -20.4% [at 35.3 µM] (inactive)

**Q.** For `CCCCCCCCCCCCCCC(=O)O`, which “activity change, negative = cytotoxicity” value is on record?
**A.** 24.8% (inactive)

**Q.** For `Cc1coc2ccccc2c1=O`, which “activity change, negative = cytotoxicity” value is on record?
**A.** 4.59% [at 35.3 µM] (inactive)

**Q.** With `CC(C)COC(=O)c1ccc(N)cc1` as the compound, how does the “activity change, negative = cytotoxicity” value read?
**A.** 3.36% [at 35.3 µM] (inactive)

**Q.** For `COc1cccc(OC)c1C(=O)N[C@@H]1C(=O)N2[C@@H]1SC(C)(C)[C@@H]2C(=O)O`, which “activity change, negative = cytotoxicity” value is on record?
**A.** 5.77% [at 35.3 µM] (inactive)

experiment: qHTS assay to identify small molecule agonists of the TGF-beta/Smad signaling pathway (AID 1346859; active = well fitted activation curve with a large enough effect in the signal ratio in the repeat runs, not every such curve was filed as active; the % refers to the signal ratio); settings: SBE-bla HEK293T, TGF-beta/Smad beta-lactamase reporter, 5 h; series mostly up to 76.8 µM; activation: at the top concentration
Outline: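 Dual-wavelength fluorescence (460/530 nm emission) quantified beta-lactamase expression under the Smad binding element in HEK 293T cells following 5 hr compound treatment at 37 C.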

**Q.** For `CCCCN1C=CN(C)C1`, which activation is on record?
**A.** 4.63% [at 15.8 µM] (inactive)

**Q.** For `CCCC(C)C(=O)OCC` (configuration not stated), which “activation” value is on record?
**A.** 0.982% (inactive)

**Q.** Which “activation” value does the source give for `C[C@H]1C[C@H]2[C@@H]3CCC4=CC(=O)C=C[C@]4(C)[C@H]3C(=O)C[C@]2(C)[C@@]1(O)C(=O)CO` here?
**A.** 0.655% [at 35.3 µM] (inactive)

**Q.** With `CC[N+](C)(CC)CCOC(=O)C1c2ccccc2Oc2ccccc21` as the compound, how does the “activation” value read?
**A.** 4.07% [at 35.3 µM] (inactive)

**Q.** For `CO/N=C(\C(=O)N[C@@H]1C(=O)N2C(C(=O)O)=C(CSc3nc(=O)c(O)nn3C)CS[C@H]12)c1csc(N)n1`, which “activation” value is on record?
**A.** -4.57% [at 35.3 µM] (inactive)

**Q.** Which “activation” value does the source give for `CC(=O)N[C@H]1[C@H]([C@H](O)[C@H](O)CO)OC(C(=O)O)=C[C@@H]1N=C(N)N` here?
**A.** 0.833% [at 35.3 µM] (inactive)

**Q.** Which “activation” value does the source give for `CCOc1ccc2nc(S(N)(=O)=O)sc2c1` here?
**A.** -2.97% [at 35.3 µM] (inactive)

**Q.** Which “activation” value does the source give for `O=S(=O)(O)c1cccc2c(S(=O)(=O)O)cccc12` here?
**A.** 2.76% (inactive)

**Q.** With `NC(=O)N[C@@H](CCC(=O)O)C(=O)O` as the compound, how does the “activation” value read?
**A.** 0.962% [at 35.3 µM] (inactive)

**Q.** For `CNCC(O)c1ccc(O)c(O)c1` (configuration not stated), which “activation” value is on record?
**A.** 4.61% [at 35.3 µM] (inactive)

**Q.** For `[Ca+2]`, which “activation” value is on record?
**A.** 0.425% (inactive)

**Q.** With `Nc1ccccn1` as the compound, how does the “activation” value read?
**A.** -7.1% (inactive)

**Q.** With `O=C(O)CC(C(=O)O)S(=O)(=O)O` (configuration not stated) as the compound, how does the “activation” value read?
**A.** -0.126% (inactive)

**Q.** Which “activation” value does the source give for `CC(=O)C1CCCCC1=O` (configuration not stated) here?
**A.** 1.81% (inactive)

**Q.** Which “activation” value does the source give for `CO[C@@]1(NC(=O)C(C(=O)O)c2ccc(O)cc2)C(=O)N2C(C(=O)O)=C(CSc3nnnn3C)CO[C@@H]21` (some centres not stated) here?
**A.** -0.158% [at 35.3 µM] (inactive)

**Q.** With `O=S(=O)(O)c1cccc2ccccc12` as the compound, how does the “activation” value read?
**A.** -1.43% (inactive)

**Q.** With `CC[N+](CC)(CC(=O)Nc1c(C)cccc1C)Cc1ccccc1` (tested in a mixture with another compound) as the compound, how does the “activation” value read?
**A.** -0.424% [at 35.3 µM] (inactive)

**Q.** Which “activation” value does the source give for `CN(C)C(=O)Oc1cccc([N+](C)(C)C)c1` here?
**A.** 0.333% [at 35.3 µM] (inactive)

**Q.** With `CCN[C@@H]1C[C@H](N)[C@@H](OC2OC(CN)=CCC2N)[C@H](O)[C@H]1O[C@H]1OC[C@](C)(O)[C@H](NC)[C@H]1O` (some centres not stated) as the compound, how does the activation read?
**A.** -2.06% [at 0.29 µM] (inactive)

**Q.** Which “activation” value does the source give for `O=C(O)CNC(=O)c1ccc(CO)o1` here?
**A.** 0.328% (inactive)

**Q.** With `CC(C)(C)C(=O)Oc1ccc(S(=O)(=O)Nc2ccccc2C(=O)NCC(=O)O)cc1` as the compound, how does the “activation” value read?
**A.** 2.15% [at 35.3 µM] (inactive)

**Q.** For `Cc1c(N)c(=O)n(-c2ccccc2)n1C`, which “activation” value is on record?
**A.** -1.17% [at 35.3 µM] (inactive)

**Q.** For `NCCCC[C@H](N[C@@H](CCc1ccccc1)C(=O)O)C(=O)N1CCC[C@H]1C(=O)O`, which “activation” value is on record?
**A.** 1.98% [at 35.3 µM] (inactive)

**Q.** Which “activation” value does the source give for `Nc1ccn([C@@H]2O[C@H](CO)[C@@H](O)C2O)c(=O)n1` (some centres not stated) here?
**A.** -0.0797% (inactive)

**Q.** Which “activation” value does the source give for `CC(C(=O)O)c1cccc(Oc2ccccc2)c1` (configuration not stated) here?
**A.** -1.78% [at 35.3 µM] (inactive)

**Q.** Which “activation” value does the source give for `O=C(O)CCCC[P+](c1ccccc1)(c1ccccc1)c1ccccc1` here?
**A.** 2.88% [at 35.3 µM] (inactive)

**Q.** With `COc1cc(C)nc(-n2nc(C)cc2OC)n1` as the compound, how does the “activation” value read?
**A.** -1.02% [at 35.3 µM] (inactive)

**Q.** Which “activation” value does the source give for `CCCCCCCCCCCCCCCCCCO` here?
**A.** 3.5% [at 35.3 µM] (inactive)

**Q.** With `CC12CCC(C(=O)C1=O)C2(C)C` (configuration not stated) as the compound, how does the “activation” value read?
**A.** 1.03% (inactive)

**Q.** Which “activation” value does the source give for `C[N+]1(C)CCCC(OC(=O)C(O)(c2ccccc2)c2ccccc2)C1` (configuration not stated) here?
**A.** 1.3% [at 35.3 µM] (inactive)

**Q.** For `CCCCCCCCCCCCCCC(=O)O`, which “activation” value is on record?
**A.** -5.8% (inactive)

**Q.** Which “activation” value does the source give for `NCCCC(N)(C(=O)O)C(F)F` (configuration not stated) here?
**A.** 1% [at 35.3 µM] (inactive)

**Q.** Which “activation” value does the source give for `Cc1coc2ccccc2c1=O` here?
**A.** 2.85% [at 35.3 µM] (inactive)

**Q.** For `CC(C)COC(=O)c1ccc(N)cc1`, which “activation” value is on record?
**A.** -0.814% [at 35.3 µM] (inactive)

**Q.** For `CN1[C@@H]2CC[C@H]1CC(OC(=O)C(O)c1ccccc1)C2` (some centres not stated), which “activation” value is on record?
**A.** 1.92% [at 35.3 µM] (inactive)

**Q.** Which “activation” value does the source give for `COc1cccc(OC)c1C(=O)N[C@@H]1C(=O)N2[C@@H]1SC(C)(C)[C@@H]2C(=O)O` here?
**A.** -4.34% [at 35.3 µM] (inactive)
